Screening data (PubChem BioAssay)
Vif-A3G inh – Vif-A3G binding inhibition; actives 0.076% (n = 410,000); Q9HC16; HeLa A3G-eYFP + Vif (tagged APOBEC3G with the HIV-1 protein that degrades it), YFP fluorescence, overnight; Potency, µM (highest dose often 46.1 µM), without a hit: at the top dose activity, negative = active, actives largely listed as inhibitors; note: potency is the fitted concentration of half-maximal effect; % is set by controls: 0 for no effect and ±100 for the full control effect; nearly all actives have a fitted effect of over 60% in size
Target sequence (Q9HC16 whole entry, looked up): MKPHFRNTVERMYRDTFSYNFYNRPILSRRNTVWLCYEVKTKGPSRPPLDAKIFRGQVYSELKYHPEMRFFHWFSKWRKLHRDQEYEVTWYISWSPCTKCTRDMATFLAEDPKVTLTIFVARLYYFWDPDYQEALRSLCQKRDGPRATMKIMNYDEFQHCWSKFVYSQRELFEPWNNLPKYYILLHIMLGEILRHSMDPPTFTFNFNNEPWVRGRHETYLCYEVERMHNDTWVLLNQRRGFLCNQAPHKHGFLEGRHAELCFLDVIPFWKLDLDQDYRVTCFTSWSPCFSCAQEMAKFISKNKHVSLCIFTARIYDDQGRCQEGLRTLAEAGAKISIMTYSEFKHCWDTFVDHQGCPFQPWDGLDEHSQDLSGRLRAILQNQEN
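HeLa cells stably expressing Vif and C-terminally eYFP-tagged A3G, seeded overnight at 37 deg C, then exposed to compound by pintool overnight at 37 deg C. Rise in yellow fluorescence (Ex 488/Em 500-530, Acumen) marks blocked Vif-driven A3G degradation.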
MCF10A rerep – induces DNA re-replication in MCF 10a normal breast cells; Potency, µM (highest dose often 46.1 µM), for inactives: at the highest dose activity, positive = re-replication, actives largely listed as activators; AID 624296; actives 2.9% (n = 350,000); MCF 10A DNA re-replication, Hoechst nuclear intensity, 48 h; note: potency is the fitted concentration of half-maximal effect; % of control where 0% means no effect; nearly all actives have a fitted effect of over 50% in size
IL-1B inflam inh – blocks inflammasome-driven IL-1 beta release. AID 743279. activity change, % at 57.5 µM. actives 4.7% (n = 360,000). THP-1 LPS/ATP IL-1B secretion, AlphaLISA, 16 h; hits give low values; in the data active = activity change below about -50%; inconclusive = mostly about -30% to -49%; note: % is set by controls: 0 for no effect and ±100 for the full control effect
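THP-1 cells pretreated 1 hr with compounds (up to 57.5 uM final), then stimulated with LPS (250 ng/mL final) plus ATP (1.25 mM final); secreted IL-1B measured by AlphaLISA after 16 hr, decreased signal indicating inhibition.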
SW480 rereplic – inducers of DNA re-replication in SW480 colon cancer cells | actives 1.8% (n = 340,000) | SW480 DNA re-replication, Hoechst DNA content imaging, 48 h | Potency, µM (top dose mostly 46.1 µM), for the others: at the highest dose re-replication activation, usual class: activators | AID 624297; note: potency is the fitted concentration of half-maximal effect; % of control where 0% means no effect; nearly all actives have a fitted effect of over 55% in size
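Treated cells incubate 48 hr (37 C, 5% CO2), are stained 40 min with Hoechst, and nuclear fluorescence is enumerated; a rise in nuclei with high DNA signal marks re-replication.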
Giardia kill – Giardia lamblia killing | Giardia lamblia trophozoite viability | activity change, % at 7.66 µM, hits read low | actives 0.15% (n = 340,000) | AID 540267; in the data active = activity change below about -80%; inconclusive = between about -30% and that limit;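 note: parasites exposed to compound for two days anaerobically before the ATP read; % is set by controls: 0 for no effect and ±100 for the full control effect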
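Each well holds 100 Giardia trophozoites and compound. After two days (48 hrs) at 37 deg C in anaerobic conditions, ATP is quantified by luminescence.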
Vif-APOBEC3F blk – Vif-A3F binding inhibition | HeLa A3F-eYFP + Vif (tagged APOBEC3F with the HIV-1 protein that degrades it), YFP fluorescence increase | Potency, µM (top dose mostly 46.1 µM), for inactives: at the highest dose activity, negative = active | actives 0.2% (n = 390,000) | AID 602313; note: potency is the fitted concentration of half-maximal effect; % of control where 0% means no effect; nearly all actives have a fitted effect of over 65% in size
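HeLa cells stably expressing Vif plus C-terminally eYFP-tagged A3F were seeded, incubated overnight at 37 deg C, dosed with compound, incubated overnight again at 37 deg C. Yellow fluorescence (Ex 488/Em 500-530) reported blocked Vif-mediated A3F-eYFP degradation.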
* = called active by the depositor; ? = inconclusive; nt = no result shown. This is a sample that favours compounds with a hit; in the whole collection about 6.9% have one here. Unless noted, calls come from the whole dose curve; as a rule, active = well fitted curve in the direction sought with a large enough effect; inconclusive = small, poorly fitted or top-dose-only effect, or another doubt; inactive = no such curve, though single readings can be large; an effect the other way counts as inactive or inconclusive.

SMILES	Vif-A3G inh	MCF10A rerep	IL-1B inflam inh	SW480 rereplic	Giardia kill	Vif-APOBEC3F blk
Cc1ccccc1Cn1nnc(C(=O)Nc2cccc(C)c2C)c1N	?	15µM*	-2	3%	-7	-1%
CC(=O)Nc1ccc(N=Cc2c(O)c(C(=O)Nc3ccccc3)cc3ccccc23)cc1	-11%	3.7µM*	57	-5%	-4	-3%
CC(=O)c1oc2ccccc2c1N	-7%	1%	8	-3%	9	-12%
CCOc1cc(C=C(C(=O)OC)C(=O)OC)ccc1OCc1ccc([N+](=O)[O-])cc1	-23%	0.65µM*	-118*	15µM*	-9	nt
Cc1ccc(-n2c(Cl)c(Cl)nc(Cl)c2=O)cc1	-6%	1.8µM*	-97*	8.2µM*	-4	7%
CCNC(=O)c1c(NC(=O)c2nc(S(=O)(=O)CC)ncc2Cl)sc2c1CCCC2	-14%	nt	nt	nt	nt	1%
Cc1ccc2c(c1)-c1cc(C)nn1C(c1cc(Br)ccc1O)N2 (stereo not given)	-3%	nt	nt	nt	nt	-2%
C/C(=N\Nc1ncc(Br)cn1)c1cccc([N+](=O)[O-])c1	0%	0%	-73*	5%	-5	3%
NCC[C@H](O)C(=O)N[C@@H]1C[C@H](N)[C@@H](O[C@H]2O[C@H](CN)CC[C@H]2N)[C@H](O)[C@H]1O[C@H]1O[C@H](CO)[C@@H](O)[C@H](N)[C@H]1O	nt	2%	nt	0%	nt	nt
CC1=CC(=O)C=C(C)C1=NOc1ccccc1[N+](=O)[O-]	-3%	?	?	-709%	1	2%
COc1ccc(OC)c(NC(=O)CN2C(=O)CC(C)Sc3ccccc32)c1 (stereo not given)	-2%	nt	nt	nt	nt	-1%
Cc1c(C#N)c(NC(=O)CCl)n(Cc2ccccc2)c1C	-13%	?	-57*	?	-1	?
CCc1ccc(-n2nc(C)c3c(C)cc(=O)n(Cc4nc(-c5ccccc5)oc4C)c32)cc1	0%	nt	nt	nt	nt	1%
CC1=C(C(=O)Nc2ccccc2)C(c2ccccn2)n2nc(SCc3ccccc3)nc2N1 (stereo not given)	1%	nt	nt	nt	nt	-18%
NC(N)=N/N=C/c1ccccc1	2%	0%	-97*	0%	13	0%
CCCCOCCCNC(=S)Nc1ccc(S(=O)(=O)N2CCOCC2)cc1	0%	20%	0	63%	0	6%
Cc1cccc(NS(=O)(=O)c2ccc(C(=O)N3CCN(c4ccccc4O)CC3)cc2)c1C	-9%	23µM*	?	1%	16	-7%
COc1ccc(NC(=O)C2CCCN(S(=O)(=O)c3ccc(F)cc3)C2)cc1 (stereo not given)	3%	nt	nt	nt	nt	-1%
O=C1NN(c2ccccc2)C(=O)/C1=C\c1ccccc1OCC(=O)N1CCOCC1	0%	?	8	12%	-16	3%
Cc1c(C(=O)NCCC2=CCCCC2)sc2ncnc(N3CCCCC3C)c12 (stereo not given)	-1%	?	-80*	?	-17	-3%
CCCN1CNc2c(c(=O)[nH]c(=S)n2CCc2cccs2)C1	nt	nt	nt	nt	-7	nt
COc1ccc(C(=O)NN(C)c2nc(C(F)(F)F)nc3ccccc23)cc1	?	0.033µM*	94	?	26	7%
O=C(NCc1ccncc1)Nc1cccc(Cl)c1	0%	0%	42	4%	29	-13%
O=C(c1ccc2c(c1)CCN2S(=O)(=O)c1ccc(Cl)cc1)N1CCN(c2ccccc2F)CC1	5%	nt	nt	nt	nt	-2%
COc1cc(C2C3=C(CCCC3=O)Nc3ccc4ncccc4c32)ccc1O (stereo not given)	?	15µM*	11	23µM*	0	?
SMILES	Vif-A3G inh	MCF10A rerep	IL-1B inflam inh	SW480 rereplic	Giardia kill	Vif-APOBEC3F blk
CN1CCN(C2Cc3ccc(F)cc3Sc3cc(F)c(Cl)cc32)CC1 (stereo not given)	-26%	?	-97*	?	13	8%
COc1cccc2sc(N(CCCN(C)C)C(=O)c3sc4ccccc4c3Cl)nc12	0%	-4%	-67*	-1%	-9	-21%
COc1ccc(-c2oc3ccc(N4CCOCC4)cc3c2C#CCO)cc1	-3%	18µM*	-23	?	-14	2%
COc1ccc(-c2nc3ccc(NC(C)=O)cc3c(=O)n2Cc2cccc(Cl)c2)cc1COc1ccc(NC(C)=O)cc1	nt	nt	nt	nt	-4	nt
C[C@@H]1C(=O)N(S(=O)(=O)c2ccccc2[N+](=O)[O-])[C@H]1c1ccc(-c2ccccc2)cc1	2%	nt	nt	nt	32	nt
O=S(=O)(NC1CCCCC1N1CCCCC1)c1ccccc1 (stereo not given)	-2%	5%	-7	-11%	5	-1%
CCOc1ccc(S(=O)(=O)NCc2ccccn2)cc1NC(=O)c1ccccc1	?	?	46	?	10	2%
O=C(Oc1cccc2cccnc12)c1ccc(Br)o1	0%	-4%	13	-2%	-20	-15%
CN(C)c1ccc(C(c2ccc(N(C)C)cc2)C(O)c2ccccc2)cc1 (stereo not given)	-1%	23%	-55*	-3%	6	3%
CN(C(=O)COC(=O)c1ccccc1Cc1ccccc1)c1c(N)n(Cc2ccccc2)c(=O)[nH]c1=O	-14%	7%	-11	5%	-5	?
Clc1ccccc1-c1nn2c(-c3cc(-c4ccccc4)n[nH]3)nnc2s1	-15%	nt	nt	nt	3	nt
COc1ccc(NC(=O)c2sc3nc4c(cc3c2N)CN(Cc2ccccc2)CC4)c(OC)c1	?	nt	nt	nt	5	11µM*
COc1ccc(NC(=O)c2cc(Br)c(Br)s2)cn1	-2%	2%	-53*	1%	-2	-2%
Cc1ccc(NC(=O)c2cnc(SCC(=O)N3CCCc4ccccc43)n(C)c2=O)cc1C	-1%	nt	nt	nt	nt	3%
O=C(NC(c1ccc(F)cc1)c1ccc2ccccc2n1)C1CCN(Cc2cccc(C(F)(F)F)c2)CC1 (stereo not given)	-6%	nt	-89*	nt	nt	nt
CCOC(=O)Cc1nnc2c(Nc3ccc(Cl)cc3)nc3nonc3n12	0%	13µM*	25	10%	12	2%
CCOc1ccc(OCC)c(NC(=O)CSc2nc3c(c(=O)n(C)c(=O)n3C)n2C(C)C)c1	1%	30%	-81*	18%	-4	0%
CCN(CC)S(=O)(=O)c1ccc2c(c1)N(CC(=O)N1CCN(c3cccc(OC)c3)CC1)C(=O)CO2	-4%	nt	nt	nt	nt	1%
S=C(NCCc1ccccc1)N1CCn2cccc2C1c1cccnc1 (stereo not given)	4%	-1%	-66*	3%	2	-1%
O=C(CCN1C(=O)/C(=C\c2ccccc2Cl)SC1=S)Nc1cccnc1	-7%	23%	-52*	1%	-10	-7%
